Source: PubChem BioAssay (Tox21)
Several values for one entry are separate records, joined by “and”; a condition that tells them apart may be missing. Equal entries are not always repeated. Results filed as inconclusive are left out. The source holds several records for some structures; these can differ, active in one and inactive in another. Activity calls are given as the source filed them. Unless noted, calls follow the shape of the dose curve; as a rule, active = well fitted curve in the direction sought with a large enough effect in the repeat runs; inconclusive = weak or mixed curves; inactive = no such curve, though single readings can be large; an effect the other way counts as inactive or inconclusive.

Tests used:
[1] = qHTS assay to identify small molecule agonists of the RXR signaling pathway - cell viability counter screen (AID 1159529); also: nearly all actives have a fitted effect of over 50% in size; also: potency is read from the fitted curve at half-maximal effect
Summary of the method: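 RXR-alpha-UAS-bla HEK 293T cells in medium with 2% charcoal-stripped FBS were pre-incubated 5 hr, then compound-treated 16 hr at 37 C. Viability was read by CellTiter-Glo luminescence in the same wells as the beta-lactamase assay, with tetraoctyl ammonium bromide as positive control.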

[2] = qHTS assay to identify small molecule antagonists of the retinoid acid receptor (RAR) signaling pathway - cell viability counter screen (AID 1159551); also: nearly all actives have a fitted effect of over 35% in size; also: potency is read from the fitted curve at half-maximal effect
Summary of the method: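 Seed C3RL4 cells; next day add compound, then retinol to 1 uM final; incubate 6 h at 37 C; add CellTiter-Glo; read luminescence after 30 min at RT.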

[3] = molecular target: Nuclear receptor subfamily 1 group I member 3 (Homo sapiens) (UniProt Q14994); assay: qHTS assay to identify small molecule agonists of the constitutive androstane receptor (CAR) signaling pathway (AID 1224839); also: nearly all actives have a fitted effect of over 15% in size; also: potency is read from the fitted curve at half-maximal effect
Summary of the method: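 HepG2 cells stably co-transfected with hCAR and a CYP2B6-2.2kb luciferase reporter; compounds at 15 concentrations with 0.75 uM PK11195 present. After 24 hr at 37 C, luciferase read by ONE-Glo luminescence.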

[4] = qHTS assay to identify small molecule antagonists of the estrogen related receptor signaling pathway with the pleiotropic PPARgamma coactivator (PGC) from Tox21 10K library - cell viability counter screen (AID 1224840; active = well fitted cell-killing curve with a large enough effect in the repeat runs, not every such curve was filed as active; also: nearly all actives have a fitted effect of over 40% in size; also: potency is read from the fitted curve at half-maximal effect)
Summary of the method: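 Here the PGC/ERR cells serve as a cytotoxicity control: they are exposed to compounds for 17.5 hours at 37 C, and live-cell signal is quantified using CellTiter-Fluor fluorescence.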

[5] = qHTS RealTime-Glo MT Cell Viability Assay in HepG2 cells - 8 hour (AID 1224873); also: nearly all actives have a fitted effect of over 55% in size; also: potency is read from the fitted curve at half-maximal effect
Summary of the method: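 Real-time viability: cells seeded at 600 per well together with NanoLuc and cell-permeant prosubstrate, compounds added after 5 h incubation. Luminescence tracked at 0, 8, 16, 24, 32 and 40 h of exposure.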

[6] = qHTS assay to identify small molecule agonists of the androgen receptor (AR) signaling pathway in the presence of an antagonist - cell viability counter screen (AID 1259379); also: nearly all actives have a fitted effect of over 25% in size; also: potency is read from the fitted curve at half-maximal effect
Summary of the method: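 A CellTiter-Fluor read-out measured viability of MDA-kb2 reporter cells (MMTV promoter with AR and GR response elements). Treatment: nilutamide 3.0uM final with compounds at 15 concentrations, 16 hr, 37C, 0% CO2.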

[7] = qHTS assay to identify small molecule antagonists of the estrogen receptor beta (ER-beta) signaling pathway - cell viability counter screen (AID 1259382); also: nearly all actives have a fitted effect of over 55% in size; also: potency is read from the fitted curve at half-maximal effect
Summary of the method: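 Agonist-stimulated (1nM E2) ER-beta-UAS-bla HEK293T cells are incubated with library compounds for 16 hr at 37C. Cell viability is then assessed in the reporter-assay wells by adding CellTiter-Glo and reading luminescence after 30 min.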

[8] = molecular target: Thyrotropin receptor (Homo sapiens) (UniProt P16473); assay: qHTS assay to identify small molecule antagonists of the thyroid stimulating hormone receptor (TSHR) signaling pathway (AID 1259385; calls by dose curve; also: nearly all actives have a fitted effect of over 20% in size)
Summary of the method: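 Antagonist mode: compound-treated TSHR-expressing HEK293 cells were stimulated with 1.5 ng/mL TSH (final) in presence of Ro20-1724 for 30 min at RT. HTRF cAMP detection after 1 h; each compound tested at 15 concentrations, triplicate.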

[9] = molecular target: Progesterone receptor (Homo sapiens) (UniProt P06401); assay: qHTS assay to identify small molecule agonists of the progesterone receptor (PR) signaling pathway (AID 1346784; calls by dose curve; also: nearly all actives have a fitted effect of over 30% in size)
Summary of the method: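 PR-UAS-bla HEK 293T cells (beta-lactamase reporter under UAS) in 2% charcoal-stripped FBS, dosed with 23 nL compound after 6 hr, incubated 16hr at 37C. LiveBLAzer B/G FRET substrate added, fluorescence read after 2 hours.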

[10] = molecular target: Thyrotropin-releasing hormone receptor (Homo sapiens) (UniProt P34981); assay: qHTS assay to identify small molecule agonists of the thyrotropin-releasing hormone receptor (TRHR) signaling pathway (AID 1346891; calls by dose curve; also: series mostly up to about 58 µM)
Summary of the method: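 HEK293 cells expressing TRHR plated 18 h at 37 C/5% CO2, calcium dye-loaded 2 h at 37 C, then compound added (agonist mode); kinetic calcium fluorescence read 3 min at 1 s intervals; 15 concentrations in triplicate.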

[11] = Human pregnane X receptor (PXR) small molecule agonists, qHTS cell viability counter screen (AID 1346977); also: nearly all actives have a fitted effect of over 50% in size; also: potency is read from the fitted curve at half-maximal effect
Summary of the method: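 PXR-Luc HepG2 cells (2,000/well, 5% charcoal-stripped FBS) preincubated 5 hr, then exposed to compounds 24 hr at 37 C. Viability read in the same wells by CellTiter-Fluor fluorescence, reagent added at 23 hr, 1 hr incubation.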

[12] = Caspase-3/7 induction in CHO-K1 cells by small molecules, qHTS cell viability counter screen (AID 1346979); also: nearly all actives have a fitted effect of over 35% in size; also: potency is read from the fitted curve at half-maximal effect
Summary of the method: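 Wild-type CHO-K1 cells (1,500/well) treated with compound after 5 h plating; after 16 h at 37C, viability read as CellTiter-Fluor fluorescence following 1 h reagent incubation, in the same wells as the caspase read.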

[13] = Caspase-3/7 induction in HepG2 cells by small molecules, qHTS cell viability counter screen (AID 1346981); also: nearly all actives have a fitted effect of over 30% in size; also: potency is read from the fitted curve at half-maximal effect
Summary of the method: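 Multiplexed with the caspase-3/7 assay: HepG2 cells, 16 hr compound treatment, CellTiter-Fluor viability detection by fluorescence.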

[14] = molecular target: Cytochrome P450 2D6 (Homo sapiens) (UniProt P10635); assay: Cytochrome P450 Family 2 Subfamily D Member 6 (CYP2D6) small molecule antagonists: luciferase reporter qHTS assay (AID 1671196); also: series mostly up to about 120 µM; nearly all actives have a fitted effect of over 50% in size
Summary of the method: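 Luminescence (RLU), read 20 min after detection reagent, indicated CYP2D6 conversion of proluciferin to luciferin during a 1 h NADPH-dependent reaction at room temperature.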

[15] = qHTS RealTime-Glo MT Cell Viability Assay in HEK293 cells - 16 hour (AID 1224872); also: potency is read from the fitted curve at half-maximal effect; nearly all actives have a fitted effect of over 50% in size
Summary of the method: (§1)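 Tox21 10K qHTS, HEK293, 600 cells/well, RealTime-Glo reagent co-dispensed with cells; 5 h preincubation, compound by pintool, 37 C, luminescence at 0–40 h.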

[16] = A CellTox Green Cytotoxicity Assay to monitor cytotoxicity in HEK293 cells - 32 hour (AID 1224881); also: potency is read from the fitted curve at half-maximal effect; nearly all actives have a fitted effect of over 40% in size
Summary of the method: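 Seeding of HEK293 cells together with cytotoxicity dye preceded a 5 h incubation at 37 C/5% CO2. Test compounds in DMSO were then added and fluorescence monitored across 40 h.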

[17] = qHTS RealTime-Glo MT Cell Viability Assay in HEK293 cells - 24 hour (AID 1224886)
Summary of the method: as §1

[18] = qHTS assay to identify small molecule agonists of the estrogen receptor beta (ER-beta) signaling pathway - cell viability counter screen (AID 1259380); also: potency is read from the fitted curve at half-maximal effect; nearly all actives have a fitted effect of over 30% in size
Summary of the method: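 Cells used were ER-beta-UAS-bla HEK293T in medium with 2% charcoal-stripped FBS. They were treated for 16 hr at 37C. Viability came from CellTiter-Glo luminescence.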

[19] = molecular target: Cytochrome P450 3A4 (Homo sapiens) (UniProt P08684); assay: Cytochrome P450 Family 3 Subfamily A Member 4 (CYP3A4) small molecule antagonists: luciferase reporter qHTS assay (AID 1671201); also: nearly all actives have a fitted effect of over 50% in size; also: potency is read from the fitted curve at half-maximal effect
Summary of the method: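 P450-Glo CYP3A4 luminescent assay: compounds preincubated 10 min at room temperature with enzyme and proluciferin substrate, NADPH regeneration added, 1 h room-temperature reaction, stopped with luciferin detection reagent; luminescence read after 20 min. Ketoconazole positive control.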

[20] = qHTS assay to identify small molecule agonists of the hypoxia (HIF-1) signaling pathway - cell viability counter screen (AID 1224844; calls by dose curve)
Summary of the method: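 Multiplexed with the HRE beta-lactamase assay, this viability read used CellTiter-Glo luminescence (30 min, RT) on HRE-bla ME-180 cells treated 17 hrs with compounds in 0.5% dialyzed FBS medium.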

Measured: Potency

Chain of Thyrotropin receptor (Homo sapiens) (P16473 whole entry, looked up): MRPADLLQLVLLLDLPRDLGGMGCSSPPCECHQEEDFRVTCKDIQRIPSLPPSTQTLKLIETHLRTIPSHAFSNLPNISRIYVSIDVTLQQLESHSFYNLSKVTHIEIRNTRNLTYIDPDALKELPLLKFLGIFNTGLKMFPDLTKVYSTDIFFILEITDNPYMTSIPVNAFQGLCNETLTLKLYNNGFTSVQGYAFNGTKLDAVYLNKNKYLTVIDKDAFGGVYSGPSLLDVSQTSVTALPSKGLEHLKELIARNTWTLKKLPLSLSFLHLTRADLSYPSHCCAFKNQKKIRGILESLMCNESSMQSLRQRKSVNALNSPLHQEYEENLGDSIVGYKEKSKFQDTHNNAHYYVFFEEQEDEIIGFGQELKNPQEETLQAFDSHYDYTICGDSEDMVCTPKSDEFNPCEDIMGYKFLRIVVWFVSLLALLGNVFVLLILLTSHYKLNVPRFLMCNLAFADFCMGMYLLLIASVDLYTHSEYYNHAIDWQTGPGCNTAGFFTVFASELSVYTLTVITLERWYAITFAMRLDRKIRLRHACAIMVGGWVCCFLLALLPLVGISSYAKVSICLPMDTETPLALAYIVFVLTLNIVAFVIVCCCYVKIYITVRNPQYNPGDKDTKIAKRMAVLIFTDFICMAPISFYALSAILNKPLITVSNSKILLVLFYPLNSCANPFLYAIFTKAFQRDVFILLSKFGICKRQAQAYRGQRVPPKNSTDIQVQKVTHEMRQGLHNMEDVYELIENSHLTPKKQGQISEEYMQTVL
Chain of Cytochrome P450 3A4 (Homo sapiens) (P08684 whole entry, looked up): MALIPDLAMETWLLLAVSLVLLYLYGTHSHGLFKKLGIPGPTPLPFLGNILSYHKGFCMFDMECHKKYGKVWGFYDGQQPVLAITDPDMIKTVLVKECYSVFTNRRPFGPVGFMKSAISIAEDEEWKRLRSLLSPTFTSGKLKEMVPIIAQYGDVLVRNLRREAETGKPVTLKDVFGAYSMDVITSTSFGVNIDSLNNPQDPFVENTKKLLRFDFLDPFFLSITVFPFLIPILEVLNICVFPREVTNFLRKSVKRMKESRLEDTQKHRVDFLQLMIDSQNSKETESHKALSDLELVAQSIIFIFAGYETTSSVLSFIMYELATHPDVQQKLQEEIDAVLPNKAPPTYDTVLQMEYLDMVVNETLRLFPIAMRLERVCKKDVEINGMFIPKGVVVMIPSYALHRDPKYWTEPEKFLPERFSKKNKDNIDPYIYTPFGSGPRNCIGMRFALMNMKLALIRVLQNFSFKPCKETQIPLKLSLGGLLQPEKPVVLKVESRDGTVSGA
Chain of Thyrotropin-releasing hormone receptor (Homo sapiens) (P34981 whole entry, looked up): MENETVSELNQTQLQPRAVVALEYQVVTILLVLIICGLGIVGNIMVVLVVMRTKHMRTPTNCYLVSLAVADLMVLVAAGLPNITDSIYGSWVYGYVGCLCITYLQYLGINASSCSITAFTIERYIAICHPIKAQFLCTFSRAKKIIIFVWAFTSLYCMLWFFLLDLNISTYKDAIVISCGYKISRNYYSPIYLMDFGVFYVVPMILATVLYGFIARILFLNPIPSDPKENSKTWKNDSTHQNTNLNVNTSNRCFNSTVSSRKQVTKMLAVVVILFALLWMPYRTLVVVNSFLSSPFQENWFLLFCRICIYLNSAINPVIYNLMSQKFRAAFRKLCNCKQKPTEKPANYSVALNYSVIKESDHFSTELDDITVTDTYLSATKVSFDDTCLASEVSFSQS
Chain of Nuclear receptor subfamily 1 group I member 3 (Homo sapiens) (Q14994 whole entry, looked up): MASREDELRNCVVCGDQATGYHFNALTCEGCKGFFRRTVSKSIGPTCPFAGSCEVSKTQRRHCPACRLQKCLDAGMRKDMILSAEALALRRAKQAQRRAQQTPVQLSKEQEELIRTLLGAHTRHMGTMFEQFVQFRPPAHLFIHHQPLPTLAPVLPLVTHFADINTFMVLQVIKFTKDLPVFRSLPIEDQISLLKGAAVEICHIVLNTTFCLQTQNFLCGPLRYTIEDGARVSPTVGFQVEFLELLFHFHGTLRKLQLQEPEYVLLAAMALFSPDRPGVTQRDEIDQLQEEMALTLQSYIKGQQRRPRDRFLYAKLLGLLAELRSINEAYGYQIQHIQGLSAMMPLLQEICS
Chain of Progesterone receptor (Homo sapiens) (P06401 whole entry, looked up): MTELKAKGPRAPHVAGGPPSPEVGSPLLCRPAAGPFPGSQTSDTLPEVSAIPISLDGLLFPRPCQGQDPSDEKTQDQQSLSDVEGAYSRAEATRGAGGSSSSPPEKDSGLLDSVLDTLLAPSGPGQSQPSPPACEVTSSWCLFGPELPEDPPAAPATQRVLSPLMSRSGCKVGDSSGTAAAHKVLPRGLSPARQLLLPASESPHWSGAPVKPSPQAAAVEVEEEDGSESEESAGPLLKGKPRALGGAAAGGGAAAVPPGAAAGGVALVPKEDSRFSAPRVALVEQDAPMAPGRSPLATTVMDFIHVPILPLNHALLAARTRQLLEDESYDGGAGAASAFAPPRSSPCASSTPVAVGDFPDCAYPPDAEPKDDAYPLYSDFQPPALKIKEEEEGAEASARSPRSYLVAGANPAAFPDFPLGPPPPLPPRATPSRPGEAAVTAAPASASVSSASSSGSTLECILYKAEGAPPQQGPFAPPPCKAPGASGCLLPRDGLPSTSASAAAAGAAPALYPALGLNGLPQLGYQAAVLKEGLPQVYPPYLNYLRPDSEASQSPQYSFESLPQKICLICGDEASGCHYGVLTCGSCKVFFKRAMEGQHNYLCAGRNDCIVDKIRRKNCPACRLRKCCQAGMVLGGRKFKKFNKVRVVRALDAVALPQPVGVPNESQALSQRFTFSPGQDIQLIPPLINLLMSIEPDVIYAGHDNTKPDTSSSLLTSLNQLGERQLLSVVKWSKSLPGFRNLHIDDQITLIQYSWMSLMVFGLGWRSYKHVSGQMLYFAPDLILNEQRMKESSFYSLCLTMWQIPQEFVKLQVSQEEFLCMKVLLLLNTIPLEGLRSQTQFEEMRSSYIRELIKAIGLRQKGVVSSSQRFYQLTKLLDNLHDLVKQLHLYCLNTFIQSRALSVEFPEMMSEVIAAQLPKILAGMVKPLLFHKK
Chain of Cytochrome P450 2D6 (Homo sapiens) (P10635 whole entry, looked up): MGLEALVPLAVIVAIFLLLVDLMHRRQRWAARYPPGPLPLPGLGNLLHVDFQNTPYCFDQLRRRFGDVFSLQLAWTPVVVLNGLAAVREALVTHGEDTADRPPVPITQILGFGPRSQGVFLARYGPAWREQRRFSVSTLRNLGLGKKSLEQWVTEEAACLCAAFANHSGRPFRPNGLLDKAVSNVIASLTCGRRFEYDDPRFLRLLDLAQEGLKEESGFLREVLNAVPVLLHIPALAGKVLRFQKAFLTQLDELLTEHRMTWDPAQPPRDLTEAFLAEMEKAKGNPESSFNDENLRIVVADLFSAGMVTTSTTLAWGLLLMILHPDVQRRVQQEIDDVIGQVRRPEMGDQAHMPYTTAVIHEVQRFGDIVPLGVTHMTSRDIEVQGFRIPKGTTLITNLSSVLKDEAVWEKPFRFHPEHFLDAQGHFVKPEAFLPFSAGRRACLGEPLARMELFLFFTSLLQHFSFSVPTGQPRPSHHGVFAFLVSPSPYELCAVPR

CNC(=O)Oc1cc(C)c(SC)c(C)c1
active: [3] 61.1 µM | [12] 54.5 µM
not listed: [15] | [16] | [17] | [18] | [19] | [20]
inactive: all other assays above

CN1CSC(=S)N(C)C1
27.2 µM (active) and inactive: [6]
active: [1] 10.9 µM and 8.69 µM | [4] 5.42 µM and 6.09 µM | [15] 15.4 µM | [16] 6.13 µM and 9.75 µM | [17] 17.3 µM and 24.5 µM | [18] 4.31 µM and 9.66 µM | [7] 9.64 µM and 8.61 µM | [11] 5.01 µM and 21.6 µM | [12] 1.36 µM and 7.67 µM
inactive: [2] | [3] | [5] | [8] | [9] | [10] | [13] | [14] | [19]

O=S(=O)(C(Cl)(Cl)Cl)C(Cl)(Cl)Cl
inactive: [3] | [9]
active: [1] 21.9 µM | [2] 61.1 µM | [4] 48.6 µM | [20] 12.3 µM | [15] 12.3 µM | [5] 38.9 µM | [16] 19.5 µM | [17] 11 µM | [6] 61.1 µM | [18] 21.7 µM | [11] 61.1 µM | [12] 8.63 µM | [13] 61.1 µM | [19] 2 µM

Cc1cc(C)c(C(=O)P(=O)(c2ccccc2)c2ccccc2)c(C)c1
active: [1] 49 µM | [3] 15.4 µM | [20] 43.6 µM | [15] 43.6 µM | [17] 38.9 µM | [18] 61.1 µM | [7] 61.1 µM | [11] 61.1 µM | [19] 5.03 µM
inactive: [2] | [4] | [8] | [10]

OCC(c1ccc(Cl)cc1)c1ccc(Cl)cc1
active: [1] 54.9 µM | [15] 30.9 µM | [16] 38.9 µM | [17] 30.9 µM | [18] 54.5 µM
inactive: [6] | [8] | [10] | [13] | [14] | [19]

c1ccc2c(c1)Sc1ccccc1N2CC1CN2CCC1CC2 (stereo not drawn)
active: [1] 19 µM | [18] 23.7 µM | [7] 21.1 µM | [11] 26.6 µM | [12] 29.8 µM | [13] 29.8 µM
inactive: [2] | [3]

O=C(c1ccc(Cl)cc1)c1ccc(Cl)cc1
inactive: [3]

Clc1ccccc1-c1ccccc1Cl
active: [16] 31.4 µM
not listed: [1] | [2] | [3] | [8] | [15] | [17] | [18] | [20]
inactive: all other assays above

Oc1c(Cl)ccc(Cl)c1Cl
inactive: [9]

CCc1cccc(CC)c1N
inactive: [3]

C=CC(=O)OCCCC
inactive: [8]

CC(C)(C)OCC1CO1 (stereo not drawn)
inactive: [8]
